Bioassay records from PubChem.
Only some compounds are listed: those with a hit (about 2.4% of all), similar ones and a draw of the others.
D2 PAM-1 – human D2 receptor positive allosteric modulation. 360,000 tested, 0.23% active. AID 624464. DiscoveRx D2 beta-arrestin cells, luminescence, 90 min; 100% = 57 uM dopamine signal. potentiation, % (concentration not given with the values); in the data active means potentiation above about 50%
Target sequence (P14416 whole entry, looked up): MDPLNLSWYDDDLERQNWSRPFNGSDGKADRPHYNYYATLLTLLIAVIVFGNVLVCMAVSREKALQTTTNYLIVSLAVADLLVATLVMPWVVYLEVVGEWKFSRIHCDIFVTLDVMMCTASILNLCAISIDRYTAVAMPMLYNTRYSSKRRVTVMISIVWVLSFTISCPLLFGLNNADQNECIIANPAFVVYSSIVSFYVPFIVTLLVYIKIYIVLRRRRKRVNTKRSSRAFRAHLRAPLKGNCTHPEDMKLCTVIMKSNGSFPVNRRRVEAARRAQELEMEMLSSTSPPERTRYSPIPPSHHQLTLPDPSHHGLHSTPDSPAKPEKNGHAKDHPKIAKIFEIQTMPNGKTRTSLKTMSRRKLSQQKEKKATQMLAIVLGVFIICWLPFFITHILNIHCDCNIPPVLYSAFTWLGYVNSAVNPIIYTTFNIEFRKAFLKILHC
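D2 cells co-treated with compound plus 50 nM dopamine (EC20) for 90 min at 37 deg C to detect potentiation. Beta-arrestin recruitment was read as enzyme-fragment luminescence after 1 h at ambient temperature. Full response was set by 57 uM dopamine.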
D2 antag – D2 dopamine receptor (human) antagonism | HEK293 TREx D2 cells, calcium flux, dopamine EC80 | inhibition, % at 10 µM | 340,000 tested, 2% active | AID 485344; in the data active means inhibition above about 30%; inactive means below that, where a call was filed; further: 0% is about no effect
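Tetracycline-induced HEK293 T-REx cells expressing D2 force-coupled to calcium signalling were dye-loaded, exposed to compound for 180 s, then challenged with an EC80 of dopamine; calcium flux was followed kinetically for a further 180 s.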
D2 ag-1 – agonists of human D2 dopamine receptor (beta-arrestin); DiscoveRx PathHunter D2 beta-arrestin, luminescence, 90 min; 100% = 57 uM dopamine signal; AID 624465; 360,000 tested, 0.084% active; activation, % (test concentration not listed); P14416; in the data active means activation above about 40%
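Agonist mode: compounds alone added to overnight-plated D2 PathHunter cells for 90 min at 37 C, with 57 uM final dopamine (EC100) defining full response. Beta-arrestin recruitment detected by chemiluminescent reagent, read after 1 h at ambient temperature.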
D2 ag-2 – activates the human D2 dopamine receptor; P14416; 340,000 tested, 0.53% active; HEK293 T-REx D2 cells, calcium flux agonist mode; AID 485358; activation, % at 2 µM;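 active means activation over 3 SD above normal in the single-dose calcium agonist read, cut at about 30% in these data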; further: 0% is about no effect
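Agonism is scored from calcium flux in a force-coupled, inducible HEK293 cell line expressing D2, read kinetically for 180 s after compound addition against dopamine controls.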
D2 PAM-2 – positively modulates the human D2 dopamine receptor allosterically. P14416. HEK293 T-REx D2, calcium flux, EC20 dopamine potentiation. potentiation, % at 10 µM. 340,000 tested, 0.34% active. AID 485347;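 active means potentiation over 3 SD above the plate norm, cut at about 30% in these data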; further: 0% is about no effect
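Using a no-wash calcium dye in inducible, force-coupled HEK293 Trex cells expressing D2, we tracked fluorescence each second for 180 s after compound, then for 180 s after EC20 dopamine to detect augmented signalling.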
An asterisk follows results filed as active; ? = inconclusive; . = no result given.

SMILES	D2 PAM-1	D2 antag	D2 ag-1	D2 ag-2	D2 PAM-2
COC(=O)c1[nH]c2cccc(OC)c2c1NC(=O)CCN1CCN(c2ccccc2F)CC1	.	73.6*	.	44.2*	-27.8
Cc1ccc(NC(=O)c2oc3c(c2C)-c2[nH]ncc2CC3)c(Cl)c1	.	.	.	-1.5	.
Cc1ccc(-c2nc3ncccc3o2)cc1NC(=O)Cc1ccc(Cl)cc1	-9.2	15.3	-1.2	0.4	30.6*
COc1ccc(Cl)cc1CN1CCN(c2nc(C)cc(C)c2C#N)CC1	-29.3	41.3*	-2.7	-0.4	-25.0
Cc1csc2nc(COc3ccc(NC(=O)COc4ccc(F)cc4)cc3)cc(=O)n12	.	.	.	-0.3	2.6
COc1ccc(C(=O)CCN2CCCCCC2)cc1	-14.3	-6.9	-1.5	3.4	-7.7
CC(C)Nc1nc(Cl)nc(NC2CCCCC2)n1	-1.5	-5.6	-1.5	-0.8	-3.5
CCCCOc1ccc(S(=O)(=O)NNC(=O)c2cc3ccccc3o2)cc1	-11.5	44.2*	-1.8	-1.3	-1.4
CCC(C)[C@H](NC(=O)NC1CCN(Cc2ccccc2)CC1)C(=O)OC (some centres not stated)	-21.3	56.6*	-3.4	0.1	-20.1
O=C(COCc1cc(-c2ccc3c(c2)OCO3)on1)N1CCCCC1	-8.0	77.7*	-0.5	-1.5	4.1
S=C1Cc2ccccc2C(c2ccc(Cl)cc2)N1 (configuration not stated)	-4.5	33.0*	1.3	-1.1	-4.3
CCOc1cc(/C=N/NC(N)=O)cc(Br)c1OCC(=O)Nc1ccccc1C	53.1*	-23.6	-1.8	-0.3	9.0
Cn1cc(C(=O)N2CCc3ccccc3C2)c(=O)c2cc(S(=O)(=O)N3CCCCC3)ccc21	.	-11.0	.	1.3	-16.8
CC(C)(C)OC(=O)N1CCN(C(=O)c2[nH]cnc2C(=O)Nc2ccc(Cl)cc2)CC1	-23.6	.	-1.2	.	.
CC1CC(C)CN(CCOc2ccccc2-c2ccccc2)C1 (configuration not stated)	-36.0	78.8*	-1.4	-0.9	-29.4
Cc1ccc(C)c(NC(=O)CN2C(=O)c3cccc4cccc2c34)c1	.	.	.	.	8.8
CCOC(=O)CNc1ccc2c(c1)OCO2	-15.3	39.9*	-4.9	-0.6	.
COc1cccc(OC)c1-c1nn(-c2ncc(C(F)(F)F)cc2Cl)c(=O)o1	-11.7	37.7*	-6.3	2.9	10.4
CN(C)c1ccc(C(CNC(=O)c2ccc(C(C)(C)C)cc2)N2CCCC2)cc1 (configuration not stated)	.	.	.	-0.2	-2.5
O=C(C1CC1)N1CCc2cc(Br)cc(S(=O)(=O)NCCCN3CCCC3)c21	-10.5	38.8*	-1.7	0.4	-11.1
O=C(NC(NNc1ccc([N+](=O)[O-])cc1)(C(F)(F)F)C(F)(F)F)c1ccc(F)cc1	61.2*	3.0	14.3	7.0	7.4
CC(NC(=O)/C(C#N)=C/c1ccc(N2CCOCC2)cc1)c1ccccc1 (configuration not stated)	-6.2	2.5	-3.5	4.6	32.2*
Cc1ccc(S(=O)(=O)C2(C(=O)NC3CCCCC3C)CC2)cc1 (configuration not stated)	-6.5	5.1	-1.2	-0.2	-0.2
O=C(Nc1cc(-c2nc3ccccc3o2)ccc1Cl)c1sc2c([N+](=O)[O-])cccc2c1Cl	.	.	.	-0.1	-0.1
CC(C)(C)c1cc(C(F)(F)F)nc(SCCCNC(=O)c2ccco2)n1	-6.9	35.6*	2.3	-1.3	13.2
SMILES	D2 PAM-1	D2 antag	D2 ag-1	D2 ag-2	D2 PAM-2
COc1ccc(C(OCC(O)CNCCc2ccc(S(N)(=O)=O)cc2)c2ccc(OC)cc2)cc1 (configuration not stated)	-10.6	13.0	-2.6	1.8	8.4
COc1ccccc1C(=O)NNC(=O)c1ccc2ccccc2c1	66.9*	0.7	-0.3	-0.7	1.2
Cn1c(SCc2nc3ccccc3c(=O)[nH]2)nc2ccccc21	-11.2	8.4	-3.1	-0.2	-0.1
O=C(NCc1nc2ccccc2[nH]1)C1=C[C@H](C2CC2)C[C@H](OCc2ccc(CO)cc2)O1	-14.3	40.0*	-1.7	0.8	2.2
Cc1ccc(C(C(=O)NC2CCCC2)N(C(=O)Cc2cccs2)c2ccc3c(c2)OCCO3)cc1 (configuration not stated)	-6.6	48.1*	-5.3	1.7	-8.0
CN1CCN(C2CC(=O)N(c3ccc4c(c3)OCCO4)C2=O)CC1 (configuration not stated)	14.5	-1.7	-1.4	1.0	-12.2
Cc1c(Cl)cccc1NC(=O)CCn1nc(C)c2c(C)n(-c3ccccc3)nc2c1=O	.	.	.	0.2	8.2
CC(=O)NNC(=S)NC(=O)C(c1ccccc1)c1ccccc1	-7.5	9.1	0.6	1.6	-1.2
Cc1ccc2onc(CNC(=O)N(C)Cc3ccccc3)c2c1	.	.	.	-0.2	-3.3
Clc1cccc(OCCN2CCCC2)c1	-8.4	26.2	1.8	0.4	-14.4
COc1ccccc1N1CCN(S(=O)(=O)c2ccc3c(c2)CC(C)N3C(C)=O)CC1 (configuration not stated)	-8.2	32.8*	-1.1	-0.3	-13.7
Cc1ccc(NC(=O)CN2C(=O)CCc3ccccc32)cc1C	.	.	.	-0.9	0.2
CCN(CC(=O)Nc1c(F)cccc1F)C(=O)c1ccc(N2CCOCC2)c([N+](=O)[O-])c1	-17.2	-12.0	-2.5	0.3	-4.2
CCC(=O)Nc1cccc(NC(=O)c2ccccc2Cl)c1	-3.8	0.1	-1.9	-0.1	.
N/C(=N\OC(=O)c1ccccc1[N+](=O)[O-])c1cccnc1	108.2*	-4.7	?	0.7	-2.4
O=C(COc1cccc(F)c1)N1c2ccccc2Sc2ccccc21	92.9*	-6.7	?	0.1	0.4
Cc1ccc(C(=O)O)cc1NC(=O)c1cccs1	10.3	43.8*	0.9	-0.3	4.5
CCCOc1ccc(NC(=O)CC2C(=O)N(c3cccc(C)c3)C(=O)N2CCc2ccncc2)cc1 (configuration not stated)	.	.	.	-0.7	2.7
CC(NC(=O)Cn1cc2c(n1)CCCCC2)c1ccccc1 (configuration not stated)	-0.1	35.3*	-2.5	-0.3	0.9
CN(C)CCNC(=O)c1cc2c(=O)n(C)c3ccccc3c2n1C	-2.6	8.9	1.6	1.6	32.6*
Cc1cc(NS(=O)(=O)c2ccc(NC(=O)COc3c(C)ccc(C)c3C)cc2)nc(C)n1	.	.	.	-0.4	-4.4
C=CCNc1nc(N2CCCCC2)c(C#N)c2c1CN(Cc1ccccc1)CC2	-43.5	72.4*	-4.8	0.2	-13.2
